Laboratory results: PubChem BioAssay (NCI)
About 83,000 compounds went through this panel and 20% of them were active in at least one assay; those are over-represented in the sample as a whole.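 Note: values are percent growth. 100 is the growth of untreated cells, values between 100 and 0 indicate rising inhibition; between -100 and 0 indicates cell death.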 Values without a mark were called inactive. Calls of active or inactive are those of the source. Rule for the calls: active = growth percent below 10; inactive = the rest.

Experiments:
Experiment in all cases: NCI-60 one-dose screen, 48 h (100 = growth as untreated, 0 = no growth, -100 = all killed)
NCI-H23 lung = details: 10 µM unless noted
NCI-H226 lung = details: 10 µM unless noted
NCI-H322M lung = details: 10 µM unless noted
HOP-62 NSCLC = details: 10 µM unless noted
NCI-H460 lung = details: 10 µM unless noted
HOP-92 NSCLC = details: 10 µM unless noted
NCI-H522 lung = details: 10 µM unless noted
786-0 renal = details: 10 µM unless noted
COLO 205 colon = details: 10 µM unless noted
DU-145 prostate = details: 10 µM unless noted
K-562 leukemia = details: 10 µM unless noted
MALME-3M melanoma = details: 10 µM unless noted
MDA-MB-231 breast = details: 10 µM unless noted
RXF 393 renal = details: 10 µM unless noted
SF-268 CNS = details: 10 µM unless noted
SF-295 CNS = details: 10 µM unless noted
SF-539 CNS = details: 10 µM unless noted
UACC-257 melanoma = details: 10 µM
M14 melanoma = details: 10 µM unless noted

| SMILES | growth (NCI-H23 lung) [%] | growth (NCI-H226 lung) [%] | growth (NCI-H322M lung) [%] | growth (HOP-62 NSCLC) [%] | growth (NCI-H460 lung) [%] | growth (HOP-92 NSCLC) | growth (NCI-H522 lung) [%] | growth (786-0 renal) [%] | growth (COLO 205 colon) [%] | growth (DU-145 prostate) [%] | growth (K-562 leukemia) [%] | growth (MALME-3M melanoma) [%] | growth (MDA-MB-231 breast) [%] | growth (RXF 393 renal) [%] | growth (SF-268 CNS) [%] | growth (SF-295 CNS) [%] | growth (SF-539 CNS) [%] | growth (UACC-257 melanoma) [%] | growth (M14 melanoma) [%] |
| --- | --- | --- | --- | --- | --- | --- | --- | --- | --- | --- | --- | --- | --- | --- | --- | --- | --- | --- | --- |
| O=C(Nc1cccc(Cl)c1)Nc1nc2ccc(-c3cccc4ccccc34)cc2s1 | 24.6 | 57.5 | 71.1 | 61 | 34.1 | -2.69% (active) | 25.8 | 82.5 | 49.7 | 42.7 | 17.9 | 42.8 | 75.2 | 84.4 | 66.7 | 63.4 | 87 | 50.6 | 68.7 |
| O=C(CCCCCCN1CC(=O)N2[C@@H](c3cc(F)cc(F)c3)c3[nH]c4ccccc4c3C[C@H]2C1=O)NO | 77.4 | 98.1 | 75.1 | 63.4 | 64.4 | 49.2% | 41.2 | 90.9 | 53.1 | 65.7 | 32.2 | 30.7 | 62 | 33.6 | 79.8 | 60 | 60.5 | 44.1 | 51.9 |
| CCOC(=O)/C(F)=C/C1CC1CCc1cccc(C(F)(F)F)c1 (stereo unspecified) | 101 | 102 | 106 | 98.3 | 111 | 116% | 100 | 103 | 103 | 110 | 111 | 106 | 107 | 129 | 105 | 99.6 | 99.4 | 111 | 98.9 |
| O=C1c2c(c3c4cccnc4[nH]c3c3ccc4ccccc4c23)C(=O)N1CCN1CCOCC1 | 45.3 | 71.5 | 84.5 | 47.6 | 10.6 | 80.7% | 60.5 | 77.9 | 66.8 | 59.9 | 37.2 | 64.4 | 86.8 | 92.8 | 58.7 | 51.4 | 55.6 | 84.1 | 47.4 |
